The results in this text go back to PubChem BioAssay (NCI).

Among the test systems are T-47D breast; BT-549 breast; MDA-MB-435 melanoma; MCF7 breast; HCT-116 colon; HCC-2998 colon; KM12 colon; SW-620 colon.
What all share (experiment): NCI-60 one-dose screen, 48 h (100 = growth as untreated, 0 = no growth, -100 = all killed)
Holding throughout (conditions): 10 µM unless noted

Compounds without any hit were thinned out: in the full panel of roughly 83,000, 20% have a hit.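 Treatment: one concentration, 48 hours, 96-well format. Scoring: percent growth, with anything below 10 considered active.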 Values without a mark were called inactive. Activity calls are given as the source filed them.

In the case of `CCOC(=O)C(COS(C)(=O)=O)(COS(C)(=O)=O)C(=O)OCC`, the growth was 103% with T-47D breast; 106% in the experiment with BT-549 breast; 104% in the experiment with MDA-MB-435 melanoma; 98.7% in the experiment with MCF7 breast; 104% in the experiment on HCT-116 colon; 106% in the experiment on HCC-2998 colon. Besides, in the experiment on KM12 colon, the growth was 107%.
For `CCCCN(C(=O)CC)c1ccccc1`, the growth with T-47D breast is 110%; in the experiment on BT-549 breast it was 104%; with MDA-MB-435 melanoma, 108%; in the experiment with MCF7 breast, 100%; in the experiment on HCT-116 colon, 99.8%; in the experiment with HCC-2998 colon it was 112%. Further, the growth in the experiment on KM12 colon is 102%.
In the case of `C=CCC(OC(C)=O)c1ccc(OC)c(OC)c1` (stereo not given), the growth was 112% in the experiment on T-47D breast; 116% in the experiment with BT-549 breast; 110% with MDA-MB-435 melanoma; 98% with SW-620 colon; 103% with HCT-116 colon; 99% in the experiment with KM12 colon.
On to `Cc1ccc(C(C)C)c(OCC(=O)O)c1`, for which the growth with T-47D breast is 117%; with BT-549 breast it was 112%; with MDA-MB-435 melanoma, 108%; with SW-620 colon it was 96%; in the experiment with HCT-116 colon, 105%; in the experiment with HCC-2998 colon, 106%. Also, the growth in the experiment on KM12 colon is 108%.
With `C=CCc1cc(OC)c(OC)c(OC)c1`, the growth in the experiment on T-47D breast is 108%; in the experiment on BT-549 breast, 96.1%; with MDA-MB-435 melanoma, 108%; in the experiment with MCF7 breast, 113%; in the experiment with HCT-116 colon, 99.1%; in the experiment on HCC-2998 colon it was 100%.
On to `O=C1NCC2CCCC1C2` (stereo not given), for which the growth in the experiment with T-47D breast is 118%; in the experiment with BT-549 breast, 98.3%; with MDA-MB-435 melanoma it was 112%; with SW-620 colon, 120%; in the experiment on HCT-116 colon it was 101%; in the experiment with HCC-2998 colon, 93.1%. In addition, the growth in the experiment on KM12 colon was 107%.
Regarding `Cc1ccc(/C=N/NC(N)=S)s1`, the growth is 100% with T-47D breast; 113% with BT-549 breast; 106% with MDA-MB-435 melanoma; 107% in the experiment on SW-620 colon; 99.5% in the experiment on HCT-116 colon; 113% with HCC-2998 colon. Also, in the experiment with KM12 colon, the growth is 107%.
With `Cc1cc(CO)c(O)c(CO)c1`, the growth in the experiment with T-47D breast was 96.4%; in the experiment with BT-549 breast it was 94.7%; with MDA-MB-435 melanoma, 106%; in the experiment on SW-620 colon, 99.9%; in the experiment with HCT-116 colon, 98.2%; with HCC-2998 colon, 96.8%. Moreover, the growth in the experiment on KM12 colon was 107%.
With `Nc1ccn(C2CC(N)C(CO)O2)c(=O)n1` (stereo not given), the growth with T-47D breast was 81.1%; in the experiment on BT-549 breast, 71.8%; with MDA-MB-435 melanoma, 83.6%; in the experiment with SW-620 colon it was 88.8%; in the experiment with HCT-116 colon, 63.6%; in the experiment with HCC-2998 colon, 74.8%. In the experiment with KM12 colon, the growth is 97.4%.
Regarding `O=C(O)Cc1cccc2ccccc12`, the growth with T-47D breast was 103%; with BT-549 breast, 107%; with MDA-MB-435 melanoma it was 104%; in the experiment with SW-620 colon, 102%; in the experiment with HCT-116 colon, 106%; in the experiment with KM12 colon it was 107%.
In the case of `CS(=O)CC(=N\O)/C(CS(C)=O)=N\O` (stereo not given), the growth is 108% with T-47D breast; 106% in the experiment on BT-549 breast; 106% with MDA-MB-435 melanoma; 101% in the experiment with SW-620 colon; 102% in the experiment on HCT-116 colon; 105% in the experiment with HCC-2998 colon. The growth with KM12 colon is 102%.
As for `O=C(N/N=C\c1ccc(Cl)cc1Cl)c1ccncc1`, the growth was 96.6% in the experiment with T-47D breast; 65.7% with BT-549 breast; 105% with MDA-MB-435 melanoma; 111% with SW-620 colon; 101% in the experiment with HCT-116 colon; 112% with KM12 colon.
As for `c1cc(CNCCNCc2ccncc2)ccn1`, the growth is 91.4% in the experiment on T-47D breast; 117% in the experiment with BT-549 breast; 112% with MDA-MB-435 melanoma; 105% in the experiment on SW-620 colon; 95.2% in the experiment on HCT-116 colon; 108% in the experiment with KM12 colon.
As to `O=Cc1ccc(F)cc1`, the growth was 94.6% with T-47D breast; 100% with BT-549 breast; 97.9% with MDA-MB-435 melanoma; 92.8% in the experiment on SW-620 colon; 101% in the experiment on HCT-116 colon; 104% with HCC-2998 colon. Also, the growth in the experiment on KM12 colon is 109%.
With `CCN(CC)CCN1CNC(=S)NC1`, the growth in the experiment with T-47D breast was 94.5%; in the experiment on BT-549 breast, 102%; in the experiment with MDA-MB-435 melanoma, 109%; in the experiment on SW-620 colon, 107%; in the experiment on HCT-116 colon, 103%; in the experiment with HCC-2998 colon it was 109%. Besides, the growth in the experiment with KM12 colon is 98.7%.
On to `O=C1CSc2ccccc2N1`, for which the growth in the experiment with T-47D breast is 107%; in the experiment with BT-549 breast, 117%; with MDA-MB-435 melanoma, 108%; in the experiment with SW-620 colon, 99.2%; with HCT-116 colon, 111%; in the experiment with HCC-2998 colon it was 99.6%. Moreover, in the experiment with KM12 colon, the growth was 109%.
For the compound `COc1ccc(/C=N/NC(=O)COCC(=O)N/N=C/c2ccc(OC)cc2)cc1`, the growth with T-47D breast was 104%; in the experiment on BT-549 breast it was 118%; in the experiment with MDA-MB-435 melanoma it was 98.2%; in the experiment on SW-620 colon it was 108%; with HCT-116 colon, 111%; in the experiment on HCC-2998 colon it was 111%. In the experiment on KM12 colon, the growth was 107%.
With `COc1ccc(/C=C\C(=O)/C=C/c2ccc(OC)cc2)cc1`, the growth in the experiment with T-47D breast was 80.1%; in the experiment with BT-549 breast it was 48.5%; in the experiment with MDA-MB-435 melanoma, -30.4% (active); in the experiment with MCF7 breast it was 11%; in the experiment with HCT-116 colon, -96.6% (active); in the experiment with HCC-2998 colon, -16% (active). In addition, in the experiment with KM12 colon, the growth is 4.59% (active).
With `CC(=O)C1C(=O)C(=O)N(c2cccc([N+](=O)[O-])c2)C1=O` (stereo not given), the growth with T-47D breast is 101%; in the experiment with BT-549 breast it was 109%; with SW-620 colon, 111%; with MCF7 breast it was 94.3%; in the experiment on HCT-116 colon it was 109%; with HCC-2998 colon it was 85.9%. The growth with KM12 colon is 112%.
As to `COc1cc(N)c2ncccc2c1Cl`, the growth is 101% with T-47D breast; 87.5% with BT-549 breast; 111% in the experiment with MDA-MB-435 melanoma; 104% with MCF7 breast; 95.3% in the experiment on HCT-116 colon; 106% with HCC-2998 colon. Besides, the growth in the experiment with KM12 colon was 117%.
